Laboratory results from PubChem BioAssay AID1159580 (chemical genetic matrix, 2015).
Where “and” joins values, the source holds several entries; their conditions need not be identical. Equal values may be shown once. Screen size: about 5,500 compounds; about 2,000 (36%) were called active. Not shown: some 18% with an inconclusive outcome. Rule as the data show it: active = normalized growth mostly below about 0.91 (no sharp cut-off); inconclusive = no clear call, values can overlap the other calls; inactive = mostly above about 0.92. This is one part of the list.

Test: chemical genetic growth profiling, strain panel (AID 1159580);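 also: tested at 20 µM; growth read once vehicle control cultures reached saturation at 30 °C; 1 = growth at the plate median or of vehicle wells; lower values mean less growth of the strain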
Conditions: S. cerevisiae deletion strains, growth OD

Measured: normalized growth

NC[C@@H]1O[C@H](O[C@@H]2[C@@H](CO)OC(O[C@@H]3[C@@H](O)[C@H](N)C[C@H](N)[C@H]3O[C@H]3O[C@H](CO)[C@@H](O)[C@H](O)[C@H]3N)[C@@H]2O)[C@H](N)[C@@H](O)[C@@H]1O (stereo partly drawn)
inactive: locus YAL021C, strain ccr4, stronger effect = lower value 0.996 | locus YAL026C, strain drs2, stronger effect = lower value 0.992 | locus YAL030W, strain snc1, stronger effect = lower value 0.995 | locus YBL061C, strain skt5, stronger effect = lower value 0.995 | locus YBR009C, strain hhf1, stronger effect = lower value 0.986 | locus YBR021W, strain FUR4, stronger effect = lower value 1.03 | locus YBR023C, strain chs3, stronger effect = lower value 0.999 | locus YBR171W, strain sec66, stronger effect = lower value 0.973 | locus YBR229C, strain ROT2, stronger effect = lower value 0.96 | locus YBR231C, strain swc5, stronger effect = lower value 0.992 | locus YBR279W, strain paf1, stronger effect = lower value 0.992 | locus YCL011C, strain gbp2, stronger effect = lower value 0.985 | locus YCL016C, strain dcc1, stronger effect = lower value 0.988 | locus YCL029C, strain bik1, stronger effect = lower value 1 | locus YCL061C, strain MRC1, stronger effect = lower value 0.953 | locus YCL069W, strain vba3, stronger effect = lower value 0.992 | locus YCR088W, strain abp1, stronger effect = lower value 0.997 | locus YDL005C, strain med2, stronger effect = lower value 0.992 | locus YDL035C, strain GPR1, stronger effect = lower value 0.996 | locus YDL040C, strain nat1, stronger effect = lower value 0.984 | locus YDL074C, strain BRE1, stronger effect = lower value 0.961 | locus YDL101C, strain DUN1, stronger effect = lower value 0.98 | locus YDL134C, strain PPH21, stronger effect = lower value 1.01 | locus YDL185W, strain tfp1, stronger effect = lower value 0.982 | locus YDL192W, strain arf1, stronger effect = lower value 0.991 | locus YDR001C, strain nth1, stronger effect = lower value 0.995 | locus YDR069C, strain doa4, stronger effect = lower value 0.994 | locus YDR101C, strain arx1, stronger effect = lower value 0.985 | locus YDR137W, strain rgp1, stronger effect = lower value 1.01 | locus YDR159W, strain sac3, stronger effect = lower value 0.966 | locus YDR162C, strain NBP2, stronger effect = lower value 0.998 | locus YDR195W, strain ref2 0.981 | locus YDR297W, strain sur2, stronger effect = lower value 0.992 | locus YDR318W, strain mcm21, stronger effect = lower value 1 | locus YDR334W, strain swr1, stronger effect = lower value 0.989 | locus YDR335W, strain msn5, stronger effect = lower value 0.998 | locus YDR388W, stronger effect = lower value 0.992 | locus YDR392W, strain spt3, stronger effect = lower value 0.974 | locus YDR502C, strain sam2, stronger effect = lower value 0.988 | locus YEL003W, strain gim4, stronger effect = lower value 0.986 | locus YEL037C, strain rad23, stronger effect = lower value 0.977 | locus YEL061C, strain CIN8 (second series), stronger effect = lower value 0.988 | locus YEL061C, strain CIN8, stronger effect = lower value 0.985 | locus YER015W, strain faa2, stronger effect = lower value 0.995 | locus YER016W, strain bim1, stronger effect = lower value 0.989 | locus YER110C, stronger effect = lower value 0.994 | locus YER111C, strain swi4, stronger effect = lower value 0.988 | locus YER155C, strain BEM2 (second series), stronger effect = lower value 0.985 | locus YER155C, strain BEM2, stronger effect = lower value 1 | locus YER167W, strain BCK2, stronger effect = lower value 1.01 | locus YFR010W, strain ubp6, stronger effect = lower value 0.996 | locus YGL078C, strain dbp3, stronger effect = lower value 0.995 | locus YGL086W, strain mad1, stronger effect = lower value 0.983 | locus YGL167C, strain pmr1, stronger effect = lower value 1 | locus YGL173C, strain kem1, stronger effect = lower value 0.984 | locus YGL227W, strain vid30, stronger effect = lower value 0.999 | locus YGL240W, strain doc1, stronger effect = lower value 0.991 | locus YGL248W, strain PDE1, stronger effect = lower value 0.969 | locus YGL253W, strain hxk2, stronger effect = lower value 0.988 | locus YGR078C, strain PAC10, stronger effect = lower value 0.968 | locus YGR135W, strain pre9, stronger effect = lower value 1.05 | locus YGR229C, strain SMI1, stronger effect = lower value 1 | locus YGR252W, strain gcn5, stronger effect = lower value 1.02 | locus YHR013C, strain ard1, stronger effect = lower value 0.988 | locus YHR027C, strain rpn1, stronger effect = lower value 0.999 | locus YHR030C, strain SLT2, stronger effect = lower value 1 and 0.966 | locus YHR079C, strain IRE1 (second series), stronger effect = lower value 0.993 | locus YHR079C, strain IRE1, stronger effect = lower value 0.974 | locus YHR094C, strain hxt1, stronger effect = lower value 0.997 | locus YHR129C, strain ARP1, stronger effect = lower value 1 | locus YHR142W, strain chs7, stronger effect = lower value 0.983 | locus YHR200W, strain rpn10, stronger effect = lower value 0.993 | locus YIL066C, strain RNR3, stronger effect = lower value 0.969 | locus YIL073C, strain SPO22, stronger effect = lower value 1.07 | locus YIL125W, strain kgd1, stronger effect = lower value 0.992 | locus YIR030C, strain dcg1, stronger effect = lower value 0.993 | locus YJL092W, strain hpr5, stronger effect = lower value 0.993 | locus YJL095W, strain BCK1 (second series), stronger effect = lower value 0.992 | locus YJL095W, strain BCK1, stronger effect = lower value 0.959 and 0.976 | locus YJL115W, strain asf1, stronger effect = lower value 0.984 | locus YJL129C, strain trk1, stronger effect = lower value 0.977 | locus YJL134W, strain LCB3, stronger effect = lower value 0.999 | locus YJL154C, strain vps35, stronger effect = lower value 0.987 | locus YJL164C, strain tpk1, stronger effect = lower value 0.948 | locus YJL166W, strain qcr8, stronger effect = lower value 0.986 | locus YJL168C, strain set2, stronger effect = lower value 0.987 | locus YJL187C, strain SWE1 (second series), stronger effect = lower value 0.954 | locus YJL187C, strain SWE1, stronger effect = lower value 0.992
